Pf growth 48h – inhibits P. falciparum growth in the first generation, 48 h. P. falciparum luciferase growth in erythrocytes, 48 h. Potency, µM (top dose mostly 28.7 µM), inactives show at the top dose activity change, negative = inhibition, actives largely listed as inhibitors. 5.9% of 310,000 active. AID 504832; note: potency is the fitted concentration of half-maximal effect; % is set by controls: 0 for no effect and ±100 for the full control effect
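Luciferase-expressing P. falciparum in infected erythrocytes (2% hematocrit, 0.1% parasitemia final) in RPMI 1640/0.5% Albumax were exposed to compound for 48 hours at 37 C, 5% CO2; growth read as luminescence.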
CHX counter – affects cycloheximide protein synthesis inhibition readout, counter-screen | cell reporter, cycloheximide protein synthesis inhibition counterscreen | 12% of 300,000 active | max response, %; in the data active = max response mostly above about 13%, no sharp cut-off; inactive = mostly below about 14%; note: read at 38.3 µM for the half of the compounds with a filed dose; 0% is about no effect
SARS PLpro yeast – blocks SARS-CoV papain-like protease in a yeast assay | Potency, µM (titrated, usually from 32.9 µM), without a hit: at the top dose activity, positive = growth rescue, actives largely listed as activators | AID 485353 | 0.19% of 330,000 active | S. cerevisiae expressing SARS-CoV PLpro, growth rescue; calls by dose curve; note: potency is the fitted concentration of half-maximal effect; 0% is about no effect; nearly all actives have a fitted effect of over 55% in size
Pf growth 96h – P. falciparum growth inhibition at 96 hours | P. falciparum luciferase reporter growth, 96 h | Potency, µM (top dose mostly 28.7 µM), inactives show at the highest dose activity change, negative = inhibition, hits mostly inhibitors | 6.9% of 320,000 active | AID 504834; note: potency is the fitted concentration of half-maximal effect; % is set by controls: 0 for no effect and ±100 for the full control effect
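96 h incubation, 37 C, 5% CO2, of luciferase-reporter P. falciparum-infected RBCs (2% hematocrit, 0.05% parasitemia final) with test compounds; endpoint luminescence.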
Shiga toxin inh – Shiga toxin inhibition. Vero cells, Shiga toxin protein synthesis inhibition reporter. 9.2% of 290,000 active. inhibition, % at 38.7 µM; in the data active = inhibition mostly above about 28%, no sharp cut-off; inactive = mostly below about 43%; note: 0% is about no effect
AMA1 RON2 block – AMA1-RON2 (P. falciparum) interaction inhibition. Potency, µM (top dose mostly 58.2 µM), for inactives: at the highest dose activity change, negative = inhibition, most hits filed as inhibitors. AlphaScreen AMA1-biotinylated RON2 peptide binding. 0.2% of 360,000 active. AID 720542;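 note: potency is the fitted concentration of half-maximal effect; 0% = vehicle wells and -100% = peptide control; nearly all actives have a fitted effect of over 45% in size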
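AMA1 (3D7) with his tag at 25 nM final met compounds first, then biotinylated RON2 peptide at 25 nM; detection used donor plus acceptor beads, 10 µg/mL apiece, read by AlphaScreen after 30 min at room temperature.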
Numbers without * were called inactive; i = inactive; ? = inconclusive; nt = no result given; + = active, no number; [ ] = remark or other dose. Rows were chosen to be rich in hits. Some 19% of all compounds tested hit in one or more screens of this group. Unless noted, calls come from the whole dose curve; as a rule, active = well fitted curve in the direction sought with a large enough effect; inconclusive = small, poorly fitted or top-dose-only effect, or another doubt; inactive = no such curve, though single readings can be large; an effect the other way counts as inactive or inconclusive.

SMILES	Pf growth 48h	CHX counter	SARS PLpro yeast	Pf growth 96h	Shiga toxin inh	AMA1 RON2 block
Cc1nc2ccccc2c(=O)n1-c1ccccn1	0%	11	2%	-7%	-4	0%
Cc1cc(NC(=O)COc2cccc([N+](=O)[O-])c2)no1	1.7µM*	-2	3%	-29%	-8	8%
Cc1cc(-n2c(C)cc(C(=O)CCl)c2C)no1	-23%	7	?	?	-18	0%
CN1CCN(C2=C(Cl)C(=O)N(c3ccc(Cl)cc3)C2=O)CC1	?	9	-4%	nt	25	-23%
O=C(Cc1ccc(Cl)cc1)Nc1ncc([N+](=O)[O-])s1	0%	43*	-3%	2%	67*	6%
NNC(=O)CN1C(c2ccccc2Br)=Nc2ccc(Br)cc2C1c1ccccc1 (stereo not drawn)	?	-3	16%	?	1	24%
Cc1nn(-c2ccccc2)c(C)c1-c1nnc(C(F)(F)F)o1	16%	2	0%	25%	-4	43%
O=C(NCc1cccs1)C1CCC(CNS(=O)(=O)c2ccc(Br)s2)CC1 (stereo not drawn)	nt	1	2%	7.4µM*	-8	6%
COc1ccc(CC(=O)NNC(=O)c2ccc(Br)o2)cc1	-5%	2	5%	-8%	-12	56%
CC1(C(=O)Nc2cnc3ccccc3c2)CCN1Cc1ccc2ccccc2c1 (stereo not drawn)	nt	nt	nt	nt	nt	-8%
CC(OC(=O)c1ccccc1NCc1ccco1)C(=O)Nc1ncc(Cl)cc1Cl (stereo not drawn)	-16%	-4	-4%	?	33	9%
CCC(C)C(=O)Nc1nc(C)c(-c2csc(Nc3ccc(Cl)cc3)n2)s1 (stereo not drawn)	13µM*	1	2%	9.3µM*	-11	35%
CCN(CCCNc1cc2c(c(N)c1S(=O)(=O)O)C(=O)c1ccccc1C2=O)c1ccccc1	nt	nt	nt	nt	nt	14µM*
OCc1cc(Br)ccc1OCc1nc2ccccc2s1	58%	45*	1%	86%	82*	-9%
COc1ccccc1-c1cnn2c(NC3CCCC3)cc(C)nc12	30%	38*	-3%	?	125*	56%
CC(=O)c1c(C)nc(Nc2nc(C)c3cc(C)ccc3n2)nc1C	4%	18	7%	11%	56*	0%
CCOC(=O)c1ccc(N2C(=O)c3n[nH]c(-c4ccco4)c3C2c2cccc([N+](=O)[O-])c2)cc1 (stereo not drawn)	8.3µM*	-2	4%	57%	-18	17%
COc1cccc(CC(NC(C)=O)C(=O)NC2CCN(S(=O)(=O)c3ccc(NC(C)=O)cc3)CC2)c1 (stereo not drawn)	-23%	-1	-2%	-2%	-8	-19%
CCOCc1[nH]c(=S)[nH]c(=O)c1Cc1ccc(OC(C)C)cc1	?	5	1%	111%	11	112%
CC1=CC(C)C(/C=N/N=C(N)N)C(C)C1 (stereo not drawn)	12µM*	-3	0%	2.9µM*	-7	6%
Cc1ccccc1C(=O)NNC(=O)C1CC(=O)N(c2ccc3c(c2)OCCO3)C1 (stereo not drawn)	-10%	nt	1%	16%	nt	39%
C(=N\N(c1ccccc1)c1ccccc1)/c1ccc(N2CCOCC2)s1	?	1	-9%	8.3µM*	0	-29%
O=C(COC(=O)/C=C/c1ccccc1)Nc1ccc(Cl)cn1	?	nt	8%	-2%	nt	-12%
COc1ccc(C(=O)/C=C/Nc2ccc(S(=O)(=O)Nc3onc(C)c3C)cc2)cc1	19%	44*	18%	46%	77*	-2%
CC1CCCCN1S(=O)(=O)c1ccc(N(C(=O)c2cnccn2)C(C(=O)NC2CCCCC2)c2cccs2)cc1 (stereo not drawn)	12µM*	-1	2%	8.3µM*	-13	-4%
SMILES	Pf growth 48h	CHX counter	SARS PLpro yeast	Pf growth 96h	Shiga toxin inh	AMA1 RON2 block
COCCN(C(=O)Nc1ccc(OC)cc1)c1nc2ccccc2s1	8%	18*	0%	37%	42*	-1%
COc1ccc(OC)c(CN2CCN(C(=O)c3cccc(S(=O)(=O)N(C)c4ccccc4)c3)CC2)c1	nt	nt	nt	nt	nt	-22%
COc1ccc(/C=C2/SC(=S)N(CC(=O)O)C2=O)cc1OCc1ccc(Cl)cc1	?	33*	-2%	-10%	42*	-12%
Cc1ccc(C)c(OCc2cc(C(=O)N3CCN(c4ccccc4C)CC3C)no2)c1 (stereo not drawn)	6%	31*	17%	12µM*	113*	0%
C=CCN1C(=O)c2ccc(C(=O)N3CCN(S(=O)(=O)c4cccc(Cl)c4)CC3)cc2C1=O	10µM*	-4	?	13µM*	-8	6%
O=C(C[C@H]1C(=O)N(c2ccc(Br)cc2)C[C@@H]1Cc1ccccc1)Nc1ccccc1	nt	nt	nt	nt	nt	16%

Bioassay records as filed in PubChem BioAssay.
